Screening results from PubChem.
In the library only some 5.8% were active in any assay of this set; here they are far more common.
TRPV1 PAM: human TRPV1 potentiation. potentiation, % at 8.33 µM. hit rate 0.02% among 320,000. TRPV1-expressing cells, Fluo-8 calcium influx, capsaicin EC20 potentiation; in the data active means potentiation above about 80%; inconclusive means between about 30% and that limit; further: 0% is about no effect
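TRPV1-expressing cells were cultured overnight at 35.5C and loaded with Fluo-8 calcium dye for 40 to 90 min at room temperature. After a 10 s baseline, compound was added and calcium influx was read kinetically for 3 min (ex 480/em 520 nm).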
VP16 counter: Gal4-VP16 reporter inhibition counter-screen. hit rate 3.5% among 310,000. AID 2546. Drosophila S2 Gal4-VP16 UAS-luciferase, luminescence, 20 h. Potency, µM (doses to about 53.6 µM), for the others: at the highest dose activity, negative = inhibition, most hits filed as inhibitors;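 further: Gal4-VP16 expression switched on by copper sulfate through the metallothionein promoter; potency means the concentration at half of the fitted maximal effect; on the % scale 0 is the no-effect control and ±100 the full control effect; nearly all actives have a fitted effect of over 50% in size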
uPA surface inh: inhibitors of cell surface uPA generation; cell surface uPA generation assay, qHTS; Potency, µM (titrated, usually from 38.3 µM), inactives show at the highest dose activity change, negative = inhibition, actives largely listed as inhibitors; hit rate 0.31% among 330,000; AID 540303; active means well fitted inhibition curve with a large enough effect; inconclusive means small, poorly fitted or top-dose-only effect; inactive means no such curve, though single readings can be large or run the other way; tested in mouse RAW 264.7 cells; further: potency means the concentration at half of the fitted maximal effect; on the % scale 0 is the no-effect control and ±100 the full control effect; nearly all actives have a fitted effect of over 55% in size
RORgamma inh: ROR gamma (mouse) transcription inhibition. P51450. Drosophila S2 Gal4-RORgamma UAS-luciferase reporter, 20 h. Potency, µM (doses to about 53.6 µM), for the others: top-dose activity change, negative = inhibition, usual class: inhibitors. hit rate 5.4% among 310,000; further: potency means the concentration at half of the fitted maximal effect; on the % scale 0 is the no-effect control and ±100 the full control effect; nearly all actives have a fitted effect of over 60% in size
Target sequence (P51450 whole entry, looked up, the tested form may be a part): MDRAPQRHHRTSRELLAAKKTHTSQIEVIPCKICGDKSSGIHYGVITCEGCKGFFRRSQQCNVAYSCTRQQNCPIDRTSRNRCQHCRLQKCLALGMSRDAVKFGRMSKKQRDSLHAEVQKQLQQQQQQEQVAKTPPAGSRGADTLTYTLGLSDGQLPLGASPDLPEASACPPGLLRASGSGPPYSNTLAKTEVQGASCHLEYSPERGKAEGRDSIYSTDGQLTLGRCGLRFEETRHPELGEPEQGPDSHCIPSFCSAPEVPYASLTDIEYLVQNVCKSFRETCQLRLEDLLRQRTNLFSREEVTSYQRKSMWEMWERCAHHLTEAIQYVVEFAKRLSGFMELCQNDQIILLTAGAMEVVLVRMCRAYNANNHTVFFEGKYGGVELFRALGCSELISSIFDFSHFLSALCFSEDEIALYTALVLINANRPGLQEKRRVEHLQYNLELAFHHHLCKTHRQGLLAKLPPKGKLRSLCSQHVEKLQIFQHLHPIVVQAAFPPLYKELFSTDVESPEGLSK
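A Gal4/UAS one-hybrid system in insect cells: metallothionein-promoter Gal4–ROR gamma fusion plus Photinus luciferase reporter. Copper sulfate 700 uM final, 20 hr ambient incubation, luminescent detection after 10 min with reagent.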
TRPV1 ag: activates the human vanilloid receptor TRPV1; hit rate 0.19% among 320,000; Q8NER1; TRPV1-expressing cells, Fluo-8 calcium influx, agonist mode; activation, % at 8.33 µM; AID 540275; in the data active means activation above about 80%; inconclusive means between about 30% and that limit; further: 0% is about no effect
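Cells expressing TRPV1 were dye-loaded with Fluo-8 and read kinetically: 10 s baseline, 3 min after compound (agonist portion), then 2 min after EC20 capsaicin (allosteric enhancer portion). Calcium-bound dye fluorescence at 480/520 nm.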
* marks the source's active call; other numbers are inactive results; ? = inconclusive; / = not tested or not shown; [ ] = another dose, or the depositor's remark. Unless noted, the call rests on the fitted dose curve; in most records, active means well fitted curve in the direction sought with a large enough effect; inconclusive means small, poorly fitted or top-dose-only effect, or another doubt; inactive means no such curve, though single readings can be large; an effect the other way counts as inactive or inconclusive.

SMILES	TRPV1 PAM	VP16 counter	uPA surface inh	RORgamma inh	TRPV1 ag
C/C(=N/Oc1nc(C)cc(C)n1)c1ccc(Cl)cc1Cl	22	?	5%	10µM*	6
NC(=S)Nc1ncc(C(F)(F)F)cc1Cl	-4	?	-1%	7.1µM*	0
COc1ccc2nc(SCC(=O)NC3CCCCC3C)[nH]c2c1 (stereo not drawn)	-13	/	8.9µM*	/	?
Cc1cccc(NC(=O)N2CCC(c3nc4ccccc4o3)CC2)c1	-15	5%	2%	27%	?
Cc1nn(CCCC(=O)Nc2cc(Oc3ccccc3)cc([N+](=O)[O-])c2)c(C)c1[N+](=O)[O-]	-1	?	3%	2µM*	29
S=C(NCc1ccccc1)Nc1ccncc1	-3	14µM*	-7%	-11%	?
N#Cc1ccc(C(=O)Nc2nnc(-c3ccccn3)o2)cc1	-12	0.89µM*	-8%	1.3µM*	-2
CC1(C)CC(=O)c2cnn(-c3nc4ccccc4[nH]3)c2C1	1	?	/	8.9µM*	4
Cc1cc(/C=N\NC(=O)CC(=O)NC2CCCCC2)c(C)n1-c1ccc(Cl)cc1	16	-2%[0.365 µM]	/	25%	-4
CCN(CC)CCNC(=O)c1ccc(NC(=O)c2cccc(S(=O)(=O)N3CCc4ccccc43)c2)cc1	-6	/	-16%	/	14
c1ccc(Nc2cc(-c3ccccc3)nc3ncnn23)cc1	0	?	/	16µM*	-6
CCCCCCC1(C)NC(=S)N(c2ccccc2)N1 (stereo not drawn)	10	-3%	6%	7.1µM*	0
O/N=C/c1ccnc(SCc2ccccc2)n1	/	3.5µM*	-5%	0.56µM*	/
Cc1ccc(S(=O)(=O)NCCOc2cc(C)ccc2C)cc1	-2	-6%	7%	0%	19
CCOc1ccc(NC(=S)N(CCOC)C(C)c2cccnc2)cc1 (stereo not drawn)	7	-1%	1%	11µM*	3
S=C(NCc1ccc2[nH]c3c(c2c1)CCCC3)Nc1ccccc1Cl	8	8.9µM*	12%	3.2µM*	4
O=C(Nc1cccc(-c2ccc(N3CCCCC3)nn2)c1)c1ccco1	?	/	-14%	/	-5
C=CCn1c(SCc2csc(-c3ccc(Cl)cc3)n2)nnc1-c1ccccc1OC	-3	-4%	-2%	?	0
COc1ccc(C(=O)/C(=C/c2cccs2)c2nc3ccccc3o2)cc1	-2	?	1%	3.2µM*	11
CC1CCCC(C)N1C(=O)COC(=O)CNC(=O)C12CC3CC(CC(C3)C1)C2 (stereo not drawn)	-3	/	-1%	/	3
O=C1C(Cc2ccccc2)NC(=S)N1c1ccccc1 (stereo not drawn)	10	?	/	11µM*	-2
O=C(COc1ccc(Cl)cc1)N/N=C/c1cccc2cccnc12	-35	10µM*	-5%	13µM*	0
CCOc1ccc(N(CC(=O)Nc2ccccc2OCC)S(=O)(=O)c2c(C)noc2C)cc1	-12	-6%	1.3µM*	-11%	13
CC(NC(=O)c1ccc(F)cc1)c1nc2ccccc2n1Cc1ccccc1F (stereo not drawn)	-17	-4%	/	18µM*	30
CC1CN(CN2C(=O)c3ccccc3C2=O)CC(C)O1 (stereo not drawn)	1	13µM*	/	37%	0
SMILES	TRPV1 PAM	VP16 counter	uPA surface inh	RORgamma inh	TRPV1 ag
Cc1cc(C(=O)Nc2c(F)cc(F)cc2Br)c(C)o1	-15	10µM*	/	?	-5
CN(C)CCNC(=S)Nc1cccc(Cl)c1	-8	-8%	-4%	-15%	0
CC(=O)Nc1ccc(SCC(CC(C)C)N2CCN(CCc3ccccc3)CCC2=O)cc1 (stereo not drawn)	/	-25%	/	-9%	/
N#Cc1ccc(CN2CCC3(CC2)CCN(S(=O)(=O)c2ccccc2)CC3)cc1	/	-25%	/	-12%	/
FC(F)(F)c1cc(Oc2ccccc2)nc(-c2ccccn2)n1	/	-14%	/	?	/
C/C(=N\NC(=S)NCc1ccccc1)c1ccco1	?	7.1µM*	-5%	1.8µM*	17
CNC(=O)c1csc(-c2ccc(C)cc2)n1	-15	-4%	/	-7%	81*
COc1ccc(CCNC(=O)c2cc(C)oc2C)cc1OC	0	-6%	1%	13%	1
CCn1c(=S)[nH]c2cc(C(=O)O)ccc21	13	-1%	/	-9%	5
C/C=C/c1ccc(OCC(=O)N(CCOC)c2c(N)n(CCCC)c(=O)[nH]c2=O)c(OC)c1	23	/	0%	/	-5
O=C(O)CCC(=O)NNc1nc(-c2ccccc2)c2cc(Cl)ccc2n1	26	-12%	-7%	1%	1
CC(=O)c1ccc(NC(=S)Nc2cccc3ccccc23)cc1	-15	?	-23%	14µM*	-10
CCn1c(-c2cc(Br)cc(OC)c2O)nc2cc(S(=O)(=O)N(C)C)ccc21	12	7.9µM*	/	3.5µM*	0
CCCCn1c(NC(=O)c2ccccc2)nc2ccccc21	-7	2.2µM*	-7%	1.1µM*	0
Cc1ccc(NC(=O)NCc2ccccn2)c(C)c1	8	10%	4%	7%	-1
CCC(Sc1nc(N)c(NC(=O)c2ccc(OC)cc2)c(=O)[nH]1)C(=O)O (stereo not drawn)	2	-6%	-1%	-22%	0
COc1cccc(NC(=S)NNC(=O)c2c([N+](=O)[O-])c(C)nn2C)c1	1	?	-11%	2.5µM*	-1
CCOC(=O)Cc1csc(N/N=C/c2ccccc2)n1	0	-28%	-4%	16µM*	0
O=C(NCc1cccnc1)c1cc(S(=O)(=O)N2CCCC2)c(Cl)cc1Cl	4	21%	-5%	23%	-1
C[C@@H]1C(=O)N(S(=O)(=O)c2ccc([N+](=O)[O-])cc2)[C@H]1c1ccccc1	/	-2%	/	-42%	/
CCOc1ccc(CNC(=O)CCSCc2ccccc2F)cc1OC	-9	6%	-1%	-13%	104*
CCn1cc(C(=O)O)c(=O)c2cc(F)c(N3CCN(C(=S)NC(=O)c4ccccc4)CC3)cc21	-8	4%	2%	-25%	0
C=CCOc1ccccc1OCC(O)CNC(C)C (stereo not drawn)	0	/	1%	/	1
c1ccc(CNc2c3c(nc4ncnn24)CCC3)cc1	?	-1%	-1%	-3%	-9
O=C(CCl)Nc1cc(-c2ccccc2)nn1-c1ccccc1	1	?	/	14µM*	3
CC[C@]1(c2ccccc2)NC(=O)NC1=O	/	-13%	/	-9%	/
